# Laboratory results: the supplement of paper PMC6555819
# How the values were obtained:
# Assay in all cases: PBM binding z-score (relative to random genomic background probes); higher = stronger binding; sequences stand for … in GC…GCGATTGACAGCGTAGAATGAAGG
# [1] = system: FXR:RXRa (NR concentration 270 nM, RXRa partner concentration 90 nM)
# How it was run: (§1)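 Each nuclear receptor dimer, without ligand, was incubated for 1 h on custom Agilent 4×180K protein-binding microarrays. Binding was detected with antibodies against each partner (one per run), and scanned fluorescence was regression-normalized. The binding z-scores are referenced to random human genomic background probes.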
# [2] = system: LXRa:RXRa (NR concentration 270 nM, RXRa partner concentration 90 nM)
# How it was run: as §1
# [3] = system: LXRa homodimer (NR concentration 270 nM)
# How it was run: as §1
# [4] = system: LXRb:RXRa (NR concentration 270 nM, RXRa partner concentration 90 nM)
# How it was run: as §1
# [5] = system: LXRb homodimer (NR concentration 270 nM)
# How it was run: as §1
# [6] = system: PPARa:RXRa (NR concentration 270 nM, RXRa partner concentration 90 nM)
# How it was run: as §1
# [7] = system: PPARg:RXRa (NR concentration 180 nM, RXRa partner concentration 90 nM)
# How it was run: as §1
# [8] = system: PPARg:RXRa 270nM:90nM, anti-RXR (NR concentration 270 nM, RXRa partner concentration 90 nM)
# How it was run: as §1
# [9] = system: PPARg:RXRa 30nM:10nM, anti-RXR (NR concentration 30 nM, RXRa partner concentration 10 nM)
# How it was run: as §1
# [10] = system: PPARg:RXRa 90nM:30nM, anti-RXR (NR concentration 90 nM, RXRa partner concentration 30 nM)
# How it was run: as §1
# [11] = system: PPARg:RXRa DBDmut IVT, anti-RXR (DBD mutation: RXRa K156A/R161A, NR concentration 270 nM, RXRa partner concentration 90 nM)
# How it was run: as §1
# [12] = system: PPARg:RXRa IVT, anti-PPARg (NR concentration 270 nM, RXRa partner concentration 90 nM)
# How it was run: as §1
# [13] = system: PPARg DBDmut:RXRa IVT, anti-PPARg (DBD mutation: PPARg1 K132A/R137A, NR concentration 270 nM, RXRa partner concentration 90 nM)
# How it was run: as §1
# [14] = system: PPARg DBDmut IVT, anti-PPARg (DBD mutation: PPARg1 K132A/R137A, NR concentration 270 nM)
# How it was run: as §1
# [15] = system: PPARg homodimer (NR concentration 180 nM)
# How it was run: as §1
# [16] = system: PXR:RXRa (NR concentration 270 nM, RXRa partner concentration 90 nM)
# How it was run: as §1
# [17] = system: PXR homodimer (NR concentration 270 nM)
# How it was run: as §1
# [18] = system: RARa:RXR (NR concentration 270 nM, RXRa partner concentration 90 nM)
# How it was run: as §1
# [19] = system: RARa homodimer (NR concentration 270 nM)
# How it was run: as §1
# [20] = system: RARb:RXRa (NR concentration 270 nM, RXRa partner concentration 90 nM)
# How it was run: as §1
Sequence,PBM binding z-score [1],PBM binding z-score [2],PBM binding z-score [3],PBM binding z-score [4],PBM binding z-score [5],PBM binding z-score [6],PBM binding z-score [7],PBM binding z-score [8],PBM binding z-score [9],PBM binding z-score [10],PBM binding z-score [11],PBM binding z-score [12],PBM binding z-score [13],PBM binding z-score [14],PBM binding z-score [15],PBM binding z-score [16],PBM binding z-score [17],PBM binding z-score [18],PBM binding z-score [19],PBM binding z-score [20]
CCGAGTGGGGCAAAGGTTACCATACTCAGTACGA,1.45,1.82,0.144,2.37,-0.506,5.65,11,9.62,8.52,11,4.47,6.13,0.0641,-0.366,3,2.82,0.105,4.13,0.606,2.44
CCTAATGGGCCATTCAGAGGTCATTGATCATATG,2.75,4.67,6.94,4.05,1.04,3.68,1.37,2.27,0.458,1.54,2.5,2.39,0.168,0.266,2.02,4.59,1.84,4.39,0.847,3.27
CCAACTAGGTCAAAGGTCAAAGTCGAGCCAACCA,8.45,7.12,5.59,7.28,3.01,7.64,13.6,10.9,13.2,12.7,8.37,8.87,4.39,5.12,5.23,7.1,1.86,8.64,3.1,5.72
AGAATGAGGTTATACGTAGATCTGGGAAGAAAGT,2.02,1.53,-0.23,1.2,-0.294,3.14,1.88,2,0.653,1.38,3.58,2.08,0.645,0.965,0.546,0.994,0.44,1.5,-0.128,1.23
GGAACCAGGGCAAAGTTGATAGCATCTGTCGACG,0.769,0.723,-0.0781,0.931,0.32,4.38,7.33,7.61,6.29,7.86,4.31,4.92,0.131,1.82,1.1,0.754,0.639,0.798,0.36,2.22
CCTACTGGGCCAAAGTCATTGATCAGTCAAAGCA,-0.681,-0.266,-0.412,-0.243,-1.2,0.687,1.42,2.53,0.485,1.74,4.29,3.6,-0.537,-0.517,-0.302,-0.584,-0.623,-0.335,-1.15,0.121
TCGAGTAGGTTCCCAATGGGGCATTCAGCTTTCT,-0.431,-0.384,-0.577,-0.1,-1.76,-0.101,-0.771,0.361,0.7,0.426,0.883,0.261,-1.28,-1.09,-0.805,-0.411,-1.24,-0.343,-1.9,-0.327
TGTCAAAGTTCAGAGGTAACGTAAGTATCCACAC,4.53,4.37,1.55,2.56,0.204,4.07,6.27,6.33,3.46,6.02,-0.368,3.54,0.775,1.39,2.26,3.39,0.858,3.43,0.97,4.36
TCGAGTAGGTTAGGGGCATTCAGAATGGCGTCGA,0.42,0.257,-0.31,0.672,-0.239,1.39,0.676,1.98,1.13,1.76,1.95,1.44,-0.138,-0.987,1.13,0.245,0.264,0.141,-0.19,1.13
GCGACTGGGGCAATGCAGGTTACCATAAGGTTGG,0.0254,0.655,-0.566,0.504,-0.824,1.78,1.65,1.26,-0.113,0.69,4.37,4.53,-0.0887,-0.128,0.0203,0.548,-0.5,0.919,-0.465,0.959
GCTTGTAGATCAAGGTTAAGATAGACTAAGCTAA,0.296,1.56,-0.0877,0.529,-0.803,1.66,1.17,2.1,0.465,1.81,1.44,1.14,0.0148,-0.396,0.519,0.536,0.00293,0.825,-0.522,0.938
AGAACGAGGGCATGCTGAGTTGATAGCAGAGTAG,0.426,0.131,-0.52,-0.164,-1.15,1.12,0.939,0.666,0.00172,0.416,2.87,1.99,0.0501,-0.0747,-0.0685,1.14,0.117,0.374,-0.883,1.89
TCATATAGGTAAATGCTACGTGAAAGTCCGATCT,0.931,0.681,0.145,0.726,0.254,0.91,0.924,2.02,3.64,2.58,3.82,2.01,1.39,1.49,0.811,0.667,0.362,0.641,0.913,0.222
CGTCAAAGTTCAAGGTAACGTACCAGAAAGCAGC,6.54,5.59,3.17,3.47,1.03,4.79,4.38,5.05,1.94,4.24,0.681,2.41,0.882,0.599,4.5,4.28,3.52,3.57,2.48,5.12
CGTCAAAGTTCAACTAAGGTAACGTTAAGCACGC,7.22,6.43,4.8,4.26,2.3,5.14,5.07,5.53,2.21,4.37,0.539,2.1,1.06,1.28,3.26,5.84,4.4,4.54,2.15,5.22
CAAACTGGGTCAAGAGGTCAAAGTCCGCTTCCCG,6.73,6.26,5.68,5.53,1.32,6.47,9.59,8.33,7.11,8.47,7.83,8.28,2.26,1.72,5.48,6.28,2.74,7.7,1.96,5.29
CCTGGTTGGTCAAGGTCACACACGCTATAGGTAC,4.28,4.07,2.43,3.92,1.12,4.3,2.92,3.15,1.15,2.22,1.12,3.26,0.676,0.0653,3.15,4.44,2.85,4.78,2.07,4.41
ATATGTAGGTTAAGGGTCATCCAGGTTGGTTCGC,4.92,5.03,2.83,4.66,1.61,6.89,12.2,10.6,11.2,12.3,7.61,8.22,4.43,2.04,4.33,5.87,2.5,6.77,2.63,3.99
ATACCCAGGTGATCGTGAGGTCGTTGATACTAAC,1.37,1.07,0.85,1.07,-0.141,1.35,0.596,0.875,-0.0532,0.317,-0.291,1.1,0.599,0.838,0.843,2.35,1.32,1.95,-0.274,0.914
CCAGACAGGTGAGAAGGTCACTCAGCCTCGATTA,2.4,2.53,0.729,2.7,-0.075,3.65,2.01,3.07,0.629,1.98,1.76,2.14,-0.281,-1.25,3.61,3.25,1.11,4.09,2.83,3.58
GCCCGGAGGACAAGGTCAGAGCTTTGTCCGTAGA,1.63,1.41,-0.287,1.05,-1.25,1.98,-0.107,0.592,-0.793,-0.158,-0.658,0.093,-1.17,-2.1,0.821,1.56,-0.306,2.17,-1.21,3.16
CCTGCTAAGTCAATGGTCAGCTAAAGCAGCTCGC,-0.665,-0.355,-0.545,-0.517,-0.617,-0.254,-0.271,0.314,-0.862,0.0482,0.121,-0.663,-1.16,-0.747,-0.2,-0.405,-0.531,-0.153,-0.807,0.498
CCTTACGGGTCACTCCAGGTGATAGCATCGGAGT,5.24,5.98,0.158,3.34,-0.0681,4.26,3.57,3.66,1.31,2.64,2.72,3.72,-0.0866,-0.18,1.04,3.75,0.145,3.53,0.42,3.51
TATACAGGGTCAAAGGCCGGAGTACGAATGTCGA,6.93,6.1,2.37,4.53,2.31,6.26,7.67,6.73,4.47,6.51,2.46,4.9,2.77,1.88,2.2,3.97,0.381,5.47,1.43,4.27
GCTAGTTGGTCAGTTAAAGGTCACACACCGGTCG,3.58,4.58,5.75,3.98,0.905,4.23,3.18,5.17,3.67,4.95,1.33,2.95,0.429,0.266,5.59,4.98,1.44,6.18,2.99,4.13
TCAGACAGTTGAAGGTAACTCAGGTACGCAGTCG,0.761,1.54,0.0812,0.579,-0.363,1,0.579,2.27,3.99,3.4,2.22,0.0381,-0.122,-0.183,0.684,0.701,0.165,0.843,-0.196,0.547
